# CR mimetic SO: reduction of superoxide in aged yeast, primary screen, HTS; 330,000 compounds, 0.18% hits; S. cerevisiae aged cells, superoxide DHE fluorescence; stronger effect = lower value; superoxide response (% of plate mean), % at 10 µM;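 active = superoxide response under a set limit, about three screen SD below normal, cut at about 65% in these data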;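 note: yeast aged for seven days with compound at 30 °C before DHE staining; 100% = average MFI of all compound-treated wells on the plate with controls excluded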
# AHR activator: AHR activators, primary screen, cell-based, luminescence, luciferase reporter, human | Aryl hydrocarbon receptor (Homo sapiens), P35869 | AHR-responsive luciferase reporter cells | activation, % at 5 µM | 320,000 compounds, 2.5% hits; in the data active = activation above about 47%;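 note: 0% = vehicle wells and 100% = reference agonist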
# PLC-beta3 inh: human PLC-beta3 inhibitors, primary screen, biochemical, fluorescence. AID 720704, 2013. 370,000 compounds, 0.18% hits. 1-phosphatidylinositol 4,5-bisphosphate phosphodiesterase beta-3 (Homo sapiens), Q01970. inhibition, % at 12.2 µM. Purified PLC-beta3, fluorogenic substrate; in the data active = inhibition above about 11%;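 note: 0% = median of compound wells on plate and 100% = full blocker control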
# PLC-gamma1 inh: PLC-gamma1 enzyme inhibitors, primary screen, biochemical, fluorescence, purified enzyme; 1-phosphatidylinositol 4,5-bisphosphate phosphodiesterase gamma-1 (Homo sapiens), P19174; fluorogenic substrate; inhibition, % at 12.2 µM; 370,000 compounds, 0.84% hits; in the data active = inhibition above about 9.5%
# Target sequence (P19174 whole entry, looked up): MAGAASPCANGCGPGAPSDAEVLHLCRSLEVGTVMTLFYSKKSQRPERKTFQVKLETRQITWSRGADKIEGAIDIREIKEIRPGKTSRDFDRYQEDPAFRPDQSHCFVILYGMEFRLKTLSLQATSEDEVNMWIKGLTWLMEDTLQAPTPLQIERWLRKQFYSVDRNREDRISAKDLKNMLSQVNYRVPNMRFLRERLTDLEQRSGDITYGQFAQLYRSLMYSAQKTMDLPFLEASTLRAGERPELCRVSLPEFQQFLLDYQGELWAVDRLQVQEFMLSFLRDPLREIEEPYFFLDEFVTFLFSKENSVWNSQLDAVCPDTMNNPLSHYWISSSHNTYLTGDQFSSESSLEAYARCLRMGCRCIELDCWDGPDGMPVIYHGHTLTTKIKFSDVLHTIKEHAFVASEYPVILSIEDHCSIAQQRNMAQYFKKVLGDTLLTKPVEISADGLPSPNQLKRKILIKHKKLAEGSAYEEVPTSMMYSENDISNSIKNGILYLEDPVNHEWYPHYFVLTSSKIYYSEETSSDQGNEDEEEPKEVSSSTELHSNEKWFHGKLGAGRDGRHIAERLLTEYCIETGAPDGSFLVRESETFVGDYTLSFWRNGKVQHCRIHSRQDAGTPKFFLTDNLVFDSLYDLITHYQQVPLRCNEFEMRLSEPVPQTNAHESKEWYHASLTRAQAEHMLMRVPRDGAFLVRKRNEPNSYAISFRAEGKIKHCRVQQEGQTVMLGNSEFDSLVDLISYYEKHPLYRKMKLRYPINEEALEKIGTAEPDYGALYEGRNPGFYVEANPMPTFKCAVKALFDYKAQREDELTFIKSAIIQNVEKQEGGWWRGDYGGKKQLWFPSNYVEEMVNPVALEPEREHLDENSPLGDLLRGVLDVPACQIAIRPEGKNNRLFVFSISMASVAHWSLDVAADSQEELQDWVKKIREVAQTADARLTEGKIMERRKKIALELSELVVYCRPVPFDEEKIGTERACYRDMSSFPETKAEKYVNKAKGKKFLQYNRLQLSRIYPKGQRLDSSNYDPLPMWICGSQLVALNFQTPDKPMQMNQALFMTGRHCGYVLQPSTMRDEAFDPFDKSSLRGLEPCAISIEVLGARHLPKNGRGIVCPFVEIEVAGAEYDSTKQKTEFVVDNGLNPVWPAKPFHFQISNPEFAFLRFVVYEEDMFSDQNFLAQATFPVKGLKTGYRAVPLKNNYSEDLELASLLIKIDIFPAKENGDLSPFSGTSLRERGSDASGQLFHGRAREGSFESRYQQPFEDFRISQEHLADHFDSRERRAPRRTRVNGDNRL
# HIF act: HIF pathway transcriptional activators, primary screen, cell-based, U2OS HRE-luciferase, luminescence; 300,000 compounds, 0.32% hits; activation, % at 7.5 µM (by protocol); AID 1910, 2009; U2OS HRE-luciferase reporter; normalized: DMSO 0%, desferrioxamine 100%;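 active = mean activation of at least 10% of the iron chelator positive control signal, with at least half of replicates also reaching 10%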
# sPLA2-III inh: human group III sPLA2 inhibitors, primary screen, biochemical, QFRET, BODIPY PC-A2 liposome substrate | Group 3 secretory phospholipase A2 (Homo sapiens), Q9NZ20 | 370,000 compounds, 0.56% hits | QFRET BODIPY PC-A2 liposome hydrolysis, fluorescence | inhibition, % at 12.2 µM;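 active = inhibition above mean plus 3 SD of compounds lying within the high and low control bounds, cut at about 19% in these data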;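 note: 0% = median of test compound wells and 100% = no enzyme DMSO wells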
# sPLA2 confirm: human group III sPLA2 inhibitors, confirmation, biochemical, QFRET, triplicate; recombinant hGIII-sPLA2, BODIPY PC-A2 QFRET fluorescence; inhibition, % at 12.2 µM; 2,000 compounds, 34% hits; shares compounds with sPLA2-III inh;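 active = mean inhibition across triplicates above the hit cutoff set in the earlier primary screen, cut at about 19% in these data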;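 note: 0% = enzyme with DMSO and 100% = DMSO wells lacking enzyme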
# BODIPY interf: 535nm fluorescence optical interference, confirmation, artefact control for HGIII-sPLA2 inhibitor project, biochemical, QFRET; AID 743282, 2014; BODIPY FL product fluorescence interference; 2,000 compounds, 8.5% hits; inhibition, % at 12.2 µM; shares compounds with sPLA2-III inh;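 active = average inhibition above the solvent-only control mean plus 3 SD, cut at about 6% in these data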;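 note: 0% = DMSO with substrate plus product and 100% = DMSO with substrate alone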
# BODIPY interf DR: 535nm fluorescence optical interference, dose response, artefact control for HGIII-sPLA2 inhibitor project, biochemical, QFRET; shares compounds with sPLA2-III inh; BODIPY FL product fluorescence interference, cell-free; IC50, µM; 240 tested, under 10 active;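 active = IC50 at or below 10 µM; inactive = IC50 above 10 µM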
# * = called active by the depositor; i = inactive; / = not tested or not shown. An excerpt weighted towards active compounds, which were near 3.9% of everything screened.
SMILES,CR mimetic SO,AHR activator,PLC-beta3 inh,PLC-gamma1 inh,HIF act,sPLA2-III inh,sPLA2 confirm,BODIPY interf,others
COCCCN1C(=O)C(CC(=O)NCc2ccco2)CC(C(=O)N2CCOCC2)=C1C (stereo not given),/,/,-0.2,-0.3,/,20.5*,0.5,0.1,
COc1ccc([N+](=O)[O-])c2c(=O)ccoc12,96.3,-3.7,4.3,4.1,0.1,-2.1,/,/,
CCCC(=O)NC(c1ccc(Cl)cc1)c1ccc2cccnc2c1O (stereo not given),100.2,-1.1,-22.1,-11.4,92.2*,22.2*,24.1*,-4.8,
O=c1c2ccccc2ncn1Cc1ccc(Cl)cc1,102.3,2.8,/,/,-0.5,/,/,/,
COc1ccc(N2CCN(CCNS(=O)(=O)c3c(C(C)C)cc(C(C)C)cc3C(C)C)CC2)cc1,/,/,0.2,-0.4,/,-16.9,/,/,
O=C(N/N=C/c1ccccc1)c1ccc(CN2C(=O)c3cccc4cccc2c34)cc1,90.8,13.4,i,-485.6,0.2,1.9,/,/,
COc1ccc(C(=O)Nc2cc(Cl)c(Br)cc2C(=O)O)cc1,/,/,-4.7,-5.0,/,-21.5,/,/,
O=[N+]([O-])c1ccccc1/C=N/n1c(C2CCCCC2)n[nH]c1=S,104.2,2.1,-4.2,9.3,0.4,19.6*,27.9*,4.5,BODIPY interf DR=>122
Cn1c(=O)c2c(ncn2CC(=O)OCC(=O)NCc2ccccc2Cl)n(C)c1=O,92.0,-0.9,0.4,6.0,/,-1.6,/,/,
O=c1oc2cc(O)ccc2s1,111.0,-0.1,2.3,0.4,-0.1,19.7*,3.5,-1.7,
O=C(COC(=O)/C=C/c1ccc(Cl)cc1)NCCC1=CCCCC1,96.7,2.6,-9.9,3.6,0.3,21.5*,-6.1,-10.5,
COc1ccc2nc(SC(C)C(=O)NC3CCCCC3)[nH]c2c1 (stereo not given),/,/,-4.8,-3.6,/,1.5,/,/,
CN(C)C(/C=C/Nc1ccc(F)cc1)=C(C#N)C#N,100.7,44.9,1.5,3.0,0.2,-2.0,/,/,
C=CCNC(=S)NNc1nc2c(c(=O)[nH]1)C1(CCCCC1)Cc1ccccc1-2,104.7,27.0,-20.5,-14.5,0.2,25.3*,29.3*,2.1,BODIPY interf DR=>122
CCn1c(-c2cccc(Br)c2)n[nH]c1=S,92.8,-0.5,-7.5,3.4,-0.3,22.9*,33.5*,-2.6,BODIPY interf DR=>122
CCCCNc1nc2c(S(=O)(=O)c3ccccc3)nnn2c2ccccc12,96.9,4.2,-0.4,3.4,0.2,19.5*,4.0,-6.2,
O=C(CNC(=S)N(Cc1ccccc1)Cc1cccnc1)NC1CCCC1,98.4,-1.9,5.5,1.5,0.1,22.8*,3.9,-15.9,
CCCCCCCCN1C(=O)[C@H](CC(=O)N2CCN(C(=O)c3ccco3)CC2)C[C@@]2(C(=O)OC)CCCCC=C12,/,/,-2.1,3.0,/,-12.8,/,/,
N#CC1=C(N)SC(N)=C(C#N)C1Cc1ccccc1,106.2,9.4,-96.8,-78.0,-0.2,-6.1,/,/,
O=c1c2ccccc2n(Cc2ccccc2)n1[C@@H](Cc1ccccc1)Cn1cc(C2CCCC2)nn1,/,/,-97.6,-70.0,/,-6.2,/,/,
CC(=O)c1nc(N2C(=O)CC(Cc3ccccc3)C2=O)sc1C (stereo not given),101.4,0.7,3.7,4.4,-0.2,-5.7,/,/,
COc1ccc(NC(=O)c2cc(-c3cccs3)on2)c(OC)c1,97.0,1.2,-2.5,-0.3,-0.4,-1.4,/,/,
COc1ccc(C=C2NC(=S)NC2=O)cc1,/,/,-3.0,3.8,/,25.1*,10.5,-2.6,
CCOC(=O)N1CCN(S(=O)(=O)c2ccc(C(=O)N(CCCN(C)C)c3nc4cc(OC)ccc4s3)cc2)CC1,102.0,-2.7,2.4,5.1,-54.7,-30.6,/,/,
COc1ccccc1/C=N/Nc1cc(N(C)C)nc(N(C)C)n1,95.2,43.3,-14.2,-10.9,-0.3,8.9,/,/,
SMILES,CR mimetic SO,AHR activator,PLC-beta3 inh,PLC-gamma1 inh,HIF act,sPLA2-III inh,sPLA2 confirm,BODIPY interf,others
Cc1ccc2nc(SCC(=O)Nc3ncccn3)[nH]c2c1,101.9,32.1,-1.2,-7.8,1.2,1.0,/,/,
CC1(C)CCCN(C(=O)c2ccc3c(c2NCCO)C(=O)c2ccccc2C3=O)C1,78.3,8.1,2.8,5.7,-2.0,26.5*,35.5*,-14.1,BODIPY interf DR=>122
Cc1ccc(S(=O)(=O)N(CC(=O)NC2CCC(C)CC2)c2cc(C)cc(C)c2)cc1 (stereo not given),/,/,3.9,0.9,/,0.3,/,/,
O=[N+]([O-])c1ccc(COc2cccc(CO)c2)cc1,/,/,0.1,-0.1,/,-1.3,/,/,
OC(c1ccccc1)c1ccccc1CN1CCCNC1=S (stereo not given),/,/,0.1,2.0,/,19.4*,10.1,-1.4,
Cc1cc(C)c(NC(=O)CSc2ccc(-c3ccccn3)nn2)c(C)c1,89.9,4.1,-5.1,2.7,-0.3,4.0,/,/,
O=C(CNC(=S)N(Cc1ccccc1)Cc1cccnc1)NC1CC1,86.8,-0.3,5.3,-0.3,-0.1,-1.7,/,/,
O=C(CCN1C(=O)/C(=C/c2ccccc2Cl)SC1=S)NNC(=O)c1ccccc1O,109.0,6.6,-5.5,0.8,0.0,19.7*,30.1*,0.6,BODIPY interf DR=>122
CC1(C(=O)NS(=O)(=O)c2ccc(C#N)cc2)CCN1C(=O)CC1CCCCC1 (stereo not given),/,/,2.2,8.6,/,-5.4,/,/,
CC(C)C[C@@H]1COc2cc(N3CCCC3)ccc2S(=O)(=O)N1,/,/,1.0,-1.3,/,20.6*,16.6,-5.8,
Cc1cc(S(=O)(=O)N(Cc2ccccc2Cl)c2ccc3c(c2)CCC3)ccc1-n1cnnn1,92.0,15.1,-0.3,3.2,-0.8,19.7*,-13.3,-18.6,
OC[C@@H]1CN(Cc2ccncc2)C[C@H](n2cnc3c(NC4CCCC4)ncnc32)O1,/,/,-4.6,-1.3,/,21.2*,-0.4,-9.8,
COc1cccc(OC)c1C(=O)NNC(=O)c1ccccc1-n1cccc1,103.0,6.6,0.6,-3.3,0.7,3.1,/,/,
C[C@@H]1CN([C@H](C)CO)C(=O)CCCn2nncc2CO[C@H]1CN(C)S(=O)(=O)c1cccc(C#N)c1,/,/,-3.3,-0.6,/,11.8,/,/,
CCCNC(=O)Nc1cccc(C(=O)OC)c1,113.8,1.6,4.8,4.9,0.2,20.8*,8.3,-5.8,
O=C(NNC(=S)Nc1ccccc1)NNC(=S)Nc1ccccc1,102.4,4.0,-4.0,-3.1,0.3,34.2*,28.6*,0.5,BODIPY interf DR=>122
COc1cc(Cl)c(C)cc1NC(=O)CC1CCCC1,99.3,5.2,-2.1,0.7,0.9,-0.8,/,/,
